For 9 compounds, Potency results are on record in PubChem BioAssay (NCATS).

Inconclusive results are not listed. The source made the active and inactive calls. The call rests on the fitted dose curve; in most records, active means well fitted cell-killing curve with a large enough effect; inconclusive means small, poorly fitted or top-dose-only effect, or effect the other way; inactive means no such curve, though single readings can be large or run the other way.

Assay [1] in a line: Quantitative High-Throughput drug screen in 47 multiple myeloma cell lines against the NCATS MIPE library collection: INA6_PLB cell viability assay (AID 1918965; further: nearly all actives have a fitted effect of over 55% in size; further: potency means the concentration at half of the fitted maximal effect). An outline of the steps: (§1)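 Myeloma cells (500 per well) were exposed to MIPE 4.0 compounds by pin transfer and incubated 48 hours at 37C, 5% CO2. Viability was read as ATP by CellTiter-Glo luminescence, normalised to DMSO (100%) and media-only (0%) wells.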

Assay [2] can be described thus: Quantitative High-Throughput drug screen in 47 multiple myeloma cell lines against the NCATS MIPE library collection: JJN3_DSMZ cell viability assay (AID 1918966; further: nearly all actives have a fitted effect of over 50% in size; further: potency means the concentration at half of the fitted maximal effect). In short, it runs like this: (§2)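 Approved and investigational drugs from MIPE 4.0 were added by pin tool to 500 cells per well. After 48 hours at 37C, ATP-based CellTiter-Glo luminescence indicated remaining viability.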

The nature of assay [3]: Quantitative High-Throughput drug screen in 47 multiple myeloma cell lines against the NCATS MIPE library collection: Karpas25_ECACC cell viability assay (AID 1918968; further: nearly all actives have a fitted effect of over 35% in size; further: potency means the concentration at half of the fitted maximal effect). An outline of the steps:
as §2

Assay [4] can be described thus: Quantitative High-Throughput drug screen in 47 multiple myeloma cell lines against the NCATS MIPE library collection: KMS27_JCRB cell viability assay (AID 1918970). Further: nearly all actives have a fitted effect of over 30% in size. Further: potency means the concentration at half of the fitted maximal effect. In short, it runs like this:
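Myeloma cells (500 per well) were exposed to MIPE 4.0 compounds for 48 h at 37 °C, 5% CO2; viability was read as ATP luminescence with CellTiter-Glo, normalized to DMSO-only (100%) and media-only (0%) wells.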

A short description of assay [5]: Quantitative High-Throughput drug screen in 47 multiple myeloma cell lines against the NCATS MIPE library collection: KMS12PE_JCRB cell viability assay (AID 1918972). Further: series mostly up to about 46 µM; nearly all actives have a fitted effect of over 30% in size. An outline of the steps: as §1
Assay [6] in a line: Quantitative High-Throughput drug screen in 47 multiple myeloma cell lines against the NCATS MIPE library collection: KMS20_JCRB cell viability assay (AID 1918973). Further: nearly all actives have a fitted effect of over 45% in size. Further: potency means the concentration at half of the fitted maximal effect. An outline of the steps:
as §2

Assay [7] can be described thus: Quantitative High-Throughput drug screen in 47 multiple myeloma cell lines against the NCATS MIPE library collection: JIM1_ECACC cell viability assay (AID 1918964; further: potency means the concentration at half of the fitted maximal effect). In short, it runs like this: as §2
The nature of assay [8]: Quantitative High-Throughput drug screen in 47 multiple myeloma cell lines against the NCATS MIPE library collection: KMS12BM_JCRB cell viability assay (AID 1918971). Further: nearly all actives have a fitted effect of over 35% in size. Further: potency means the concentration at half of the fitted maximal effect. An outline of the steps: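 Viability readout: CellTiter-Glo luminescence following 5 min room-temperature incubation with reagent. Prior exposure: 48 h, 37C, humidified 5% CO2, 500 cells per well.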
Assay [9] in a line: Quantitative High-Throughput drug screen in 47 multiple myeloma cell lines against the NCATS MIPE library collection: H1112_PLB cell viability assay (AID 1918967; further: nearly all actives have a fitted effect of over 30% in size; further: potency means the concentration at half of the fitted maximal effect). In short, it runs like this:
as §2

Consider `CN(C)C(=O)C(CCN1CCC(O)(c2ccc(Cl)cc2)CC1)(c1ccccc1)c1ccccc1`, for which the Potency in [1] was 18.7 µM (active); in assay [2], 18.7 µM (active); in assay [3], 18.7 µM (active); in [6], 14.8 µM (active). In addition, the Potency entry in [4] and in assay [5] was “inactive” throughout.
For the compound `NCCCCCC(=O)O`, the Potency result in assay [7], in [3] and in assay [8] was “inactive” each time. Moreover, the Potency in assay [2] was 0.0187 µM (active).
`NC(CO)C(=O)NNCc1ccc(O)c(O)c1O` (centres undefined): the Potency result in assay [1], in [9], in assay [3], in assay [4] and in assay [5] was “inactive” in each case. Also, the Potency in [2] was 11.8 µM (active); in assay [8], 20.9 µM (active).
As to `N[C@@H](Cc1c[nH]c2ccc(O)cc12)C(=O)O`, the Potency result in assay [7], in assay [1], in assay [9], in assay [4] and in assay [5] was “inactive” in each case.
In the case of `CC(CCc1ccc(O)cc1)NCCc1ccc(O)c(O)c1` (centres undefined), the Potency is 18.7 µM (active) in assay [1]; 14.8 µM (active) in [2]; 18.7 µM (active) in [3]; 18.7 µM (active) in [4]; 14.8 µM (active) in [8]. Moreover, the Potency result in [6] was “inactive”.
With `O=C(c1ccc(F)cc1)C1CCN(CCn2c(=O)[nH]c3ccccc3c2=O)CC1`, the Potency result in [7], in assay [9], in assay [4] and in assay [8] was “inactive” each time. Further, the Potency in assay [1] is 20.9 µM (active).
On to `CN1CCN(CCCN2c3ccccc3Sc3ccc(Cl)cc32)CC1`, for which the Potency was 3.32 µM (active) in assay [7]; 14.8 µM (active) in assay [1]; 18.7 µM (active) in assay [2]; 20.9 µM (active) in [9]; 5.26 µM (active) in assay [3]; 16.6 µM (active) in [4]. Moreover, the Potency in [8] is 16.6 µM (active).
As for `CC1COc2c(N3CCN(C)CC3)c(F)cc3c(=O)c(C(=O)O)cn1c23` (centres undefined), the Potency result in assay [7], in [2], in [3] and in assay [8] was “inactive” throughout. Moreover, the Potency in assay [4] is 18.7 µM (active).
On to `CC(C)NCC(O)c1ccc(O)c(O)c1` (centres undefined), for which the Potency was 13.2 µM (active) in [7], 20.9 µM (active) in [2], 0.0418 µM (active) in assay [3] and 1.18 µM (active) in [4].
